Data as given in PMC11006913.
Where a chain is given by its changes, count along the chain named.

Assays:
Test in all cases: PBM; 200 nM protein, PBS
Details in all cases: dsDNA, one strand shown
SIX6 [1] = biological target: T1, SIX6 (Homo sapiens, UniProt O95475 114-200, L167I)
T1 sequence: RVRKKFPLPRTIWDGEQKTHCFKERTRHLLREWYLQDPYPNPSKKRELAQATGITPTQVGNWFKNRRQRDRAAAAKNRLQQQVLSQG

SIX6 [2] = biological target: T2, SIX6 (Homo sapiens, UniProt O95475 114-200, L143V)
T2 sequence: T1 sequence with L30V, I54L

SIX6 [3] = biological target: T3, SIX6 (Homo sapiens, UniProt O95475 114-200, H141N)
T3 sequence: T1 sequence with H28N, I54L

SIX6 [4] = biological target: T4, SIX6 (Homo sapiens, UniProt O95475 114-200, T165P)
T4 sequence: T1 sequence with T52P, I54L

SIX6 [5] = biological target: T5, SIX6 (Homo sapiens, UniProt O95475 114-200, L167M)
T5 sequence: T1 sequence with I54M

SIX6 [6] = biological target: T6, SIX6 (Homo sapiens, UniProt O95475 114-200, L143M)
T6 sequence: T1 sequence with L30M, I54L

SIX6 [7] = biological target: T7, SIX6 (Homo sapiens, UniProt O95475 114-200, L143I)
T7 sequence: T1 sequence with L30I, I54L

SIX6 [8] = biological target: T8, SIX6 (Homo sapiens, UniProt O95475 114-200, T165G)
T8 sequence: T1 sequence with T52G, I54L

SIX6 [9] = biological target: T9, SIX6 (Homo sapiens, UniProt O95475 114-200, T139Q)
T9 sequence: T1 sequence with T26Q, I54L

SIX6 [10] = biological target: T10, SIX6 (Homo sapiens, UniProt O95475 114-200, T165A)
T10 sequence: T1 sequence with T52A, I54L

SIX6 [11] = biological target: T11, SIX6 (Homo sapiens, UniProt O95475 114-200, L167V)
T11 sequence: T1 sequence with I54V

SIX6 [12] = biological target: T12, SIX6 (Homo sapiens, UniProt O95475 114-200)
T12 sequence: T1 sequence with I54L

SIX6 [13] = biological target: T13, SIX6 (Homo sapiens, UniProt O95475 114-200, T165I)
T13 sequence: T1 sequence with T52I, I54L

Sequence	binding signal (SIX6 [1])	binding signal (SIX6 [2])	binding signal (SIX6 [3])	binding signal (SIX6 [4])	binding signal (SIX6 [5])	binding signal (SIX6 [6])	binding signal (SIX6 [7])	binding signal (SIX6 [8])	binding signal (SIX6 [9])	binding signal (SIX6 [10])	binding signal (SIX6 [11])	binding signal (SIX6 [12])	binding signal (SIX6 [13])
ATATCACA	11.3 upbm affinity estimate (log intensity, higher = more binding, comparable within an allelic series)	10.3 upbm affinity estimate (log intensity, higher = more binding, comparable within an allelic series)	11.3 upbm affinity estimate (log intensity, higher = more binding, comparable within an allelic series)	9.9 upbm affinity estimate (log intensity, higher = more binding, comparable within an allelic series)	10.7 upbm affinity estimate (log intensity, higher = more binding, comparable within an allelic series)	11 upbm affinity estimate (log intensity, higher = more binding, comparable within an allelic series)	10.4 upbm affinity estimate (log intensity, higher = more binding, comparable within an allelic series)	11.3 upbm affinity estimate (log intensity, higher = more binding, comparable within an allelic series)	11.1 upbm affinity estimate (log intensity, higher = more binding, comparable within an allelic series)	11.2 upbm affinity estimate (log intensity, higher = more binding, comparable within an allelic series)	11.1 upbm affinity estimate (log intensity, higher = more binding, comparable within an allelic series)	11 upbm affinity estimate (log intensity, higher = more binding, comparable within an allelic series)	11 upbm affinity estimate (log intensity, higher = more binding, comparable within an allelic series)
GGCGCCCA	8.76 upbm affinity estimate (log intensity, higher = more binding, comparable within an allelic series)	8.78 upbm affinity estimate (log intensity, higher = more binding, comparable within an allelic series)	8.67 upbm affinity estimate (log intensity, higher = more binding, comparable within an allelic series)	8.95 upbm affinity estimate (log intensity, higher = more binding, comparable within an allelic series)	8.83 upbm affinity estimate (log intensity, higher = more binding, comparable within an allelic series)	8.75 upbm affinity estimate (log intensity, higher = more binding, comparable within an allelic series)	8.8 upbm affinity estimate (log intensity, higher = more binding, comparable within an allelic series)	8.82 upbm affinity estimate (log intensity, higher = more binding, comparable within an allelic series)	8.81 upbm affinity estimate (log intensity, higher = more binding, comparable within an allelic series)	8.62 upbm affinity estimate (log intensity, higher = more binding, comparable within an allelic series)	8.78 upbm affinity estimate (log intensity, higher = more binding, comparable within an allelic series)	8.71 upbm affinity estimate (log intensity, higher = more binding, comparable within an allelic series)	8.73 upbm affinity estimate (log intensity, higher = more binding, comparable within an allelic series)
CAGGTATC	10.9 upbm affinity estimate (log intensity, higher = more binding, comparable within an allelic series)	10.2 upbm affinity estimate (log intensity, higher = more binding, comparable within an allelic series)	10.9 upbm affinity estimate (log intensity, higher = more binding, comparable within an allelic series)	9.6 upbm affinity estimate (log intensity, higher = more binding, comparable within an allelic series)	10.5 upbm affinity estimate (log intensity, higher = more binding, comparable within an allelic series)	10.7 upbm affinity estimate (log intensity, higher = more binding, comparable within an allelic series)	10.2 upbm affinity estimate (log intensity, higher = more binding, comparable within an allelic series)	11.1 upbm affinity estimate (log intensity, higher = more binding, comparable within an allelic series)	11.1 upbm affinity estimate (log intensity, higher = more binding, comparable within an allelic series)	11 upbm affinity estimate (log intensity, higher = more binding, comparable within an allelic series)	10.6 upbm affinity estimate (log intensity, higher = more binding, comparable within an allelic series)	10.9 upbm affinity estimate (log intensity, higher = more binding, comparable within an allelic series)	10.7 upbm affinity estimate (log intensity, higher = more binding, comparable within an allelic series)
GGTATCAC	11.6 upbm affinity estimate (log intensity, higher = more binding, comparable within an allelic series)	10.5 upbm affinity estimate (log intensity, higher = more binding, comparable within an allelic series)	11.6 upbm affinity estimate (log intensity, higher = more binding, comparable within an allelic series)	9.55 upbm affinity estimate (log intensity, higher = more binding, comparable within an allelic series)	10.9 upbm affinity estimate (log intensity, higher = more binding, comparable within an allelic series)	11.2 upbm affinity estimate (log intensity, higher = more binding, comparable within an allelic series)	10.6 upbm affinity estimate (log intensity, higher = more binding, comparable within an allelic series)	11.8 upbm affinity estimate (log intensity, higher = more binding, comparable within an allelic series)	11.6 upbm affinity estimate (log intensity, higher = more binding, comparable within an allelic series)	11.6 upbm affinity estimate (log intensity, higher = more binding, comparable within an allelic series)	11.4 upbm affinity estimate (log intensity, higher = more binding, comparable within an allelic series)	11.3 upbm affinity estimate (log intensity, higher = more binding, comparable within an allelic series)	11.4 upbm affinity estimate (log intensity, higher = more binding, comparable within an allelic series)
CTATATCA	11.2 upbm affinity estimate (log intensity, higher = more binding, comparable within an allelic series)	10.4 upbm affinity estimate (log intensity, higher = more binding, comparable within an allelic series)	11.2 upbm affinity estimate (log intensity, higher = more binding, comparable within an allelic series)	9.95 upbm affinity estimate (log intensity, higher = more binding, comparable within an allelic series)	10.7 upbm affinity estimate (log intensity, higher = more binding, comparable within an allelic series)	11 upbm affinity estimate (log intensity, higher = more binding, comparable within an allelic series)	10.4 upbm affinity estimate (log intensity, higher = more binding, comparable within an allelic series)	11.1 upbm affinity estimate (log intensity, higher = more binding, comparable within an allelic series)	11.1 upbm affinity estimate (log intensity, higher = more binding, comparable within an allelic series)	11 upbm affinity estimate (log intensity, higher = more binding, comparable within an allelic series)	10.9 upbm affinity estimate (log intensity, higher = more binding, comparable within an allelic series)	10.9 upbm affinity estimate (log intensity, higher = more binding, comparable within an allelic series)	11.1 upbm affinity estimate (log intensity, higher = more binding, comparable within an allelic series)
ATGGTATC	11 upbm affinity estimate (log intensity, higher = more binding, comparable within an allelic series)	10.3 upbm affinity estimate (log intensity, higher = more binding, comparable within an allelic series)	11 upbm affinity estimate (log intensity, higher = more binding, comparable within an allelic series)	9.62 upbm affinity estimate (log intensity, higher = more binding, comparable within an allelic series)	10.6 upbm affinity estimate (log intensity, higher = more binding, comparable within an allelic series)	10.7 upbm affinity estimate (log intensity, higher = more binding, comparable within an allelic series)	10.4 upbm affinity estimate (log intensity, higher = more binding, comparable within an allelic series)	11.1 upbm affinity estimate (log intensity, higher = more binding, comparable within an allelic series)	11.2 upbm affinity estimate (log intensity, higher = more binding, comparable within an allelic series)	10.9 upbm affinity estimate (log intensity, higher = more binding, comparable within an allelic series)	10.8 upbm affinity estimate (log intensity, higher = more binding, comparable within an allelic series)	10.9 upbm affinity estimate (log intensity, higher = more binding, comparable within an allelic series)	10.8 upbm affinity estimate (log intensity, higher = more binding, comparable within an allelic series)
